Experimental data reported in PubChem BioAssay AID1159580 (chemical genetic matrix, 2015).
Among all 5,500 compounds or so, about 2,000 (36%) were called active. Another 18% or so got no clear call; they are omitted. Cut-off read from the data, not from the text of the source: active = normalized growth mostly below about 0.91 (no sharp cut-off); inconclusive = no clear call, values can overlap the other calls; inactive = mostly above about 0.92. The list shows a part of the results.

Test: chemical genetic growth profiling, strain panel (AID 1159580);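 note: tested at 20 µM; growth read once vehicle control cultures reached saturation at 30 °C; 1 = growth at the plate median or of vehicle wells; lower values mean less growth of the strain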
Conditions: growth OD

Measured: normalized growth

O=c1[nH]cnc2c1ncn2C1O[C@H](CO)[C@@H](O)[C@H]1O (some centres undefined)
inactive: S. cerevisiae deletion strains, locus YJR075W, strain HOC1, stronger effect = lower value 1.01 | S. cerevisiae deletion strains, locus YKL009W, strain mrt4, stronger effect = lower value 0.979 | S. cerevisiae deletion strains, locus YKL068W, stronger effect = lower value 1.01 | S. cerevisiae deletion strains, locus YKL085W, strain MDH1 (second series), stronger effect = lower value 0.998 | S. cerevisiae deletion strains, locus YKL085W, strain MDH1, stronger effect = lower value 0.998 | S. cerevisiae deletion strains, locus YKL160W, strain elf1, stronger effect = lower value 0.986 | S. cerevisiae deletion strains, locus YKL190W, strain CNB1, stronger effect = lower value 1 | S. cerevisiae deletion strains, locus YKR001C, strain vps1, stronger effect = lower value 1.06 | S. cerevisiae deletion strains, locus YKR026C, strain gcn3, stronger effect = lower value 0.984 | S. cerevisiae deletion strains, locus YKR091W, strain srl3, stronger effect = lower value 0.986 | S. cerevisiae deletion strains, locus YLL001W, strain dnm1, stronger effect = lower value 1.01 | S. cerevisiae deletion strains, locus YLL026W, stronger effect = lower value 0.993 | S. cerevisiae deletion strains, locus YLL041C, strain sdh2, stronger effect = lower value 1 | S. cerevisiae deletion strains, locus YLR027C, strain aat2, stronger effect = lower value 0.994 | S. cerevisiae deletion strains, locus YLR039C, strain RIC1, stronger effect = lower value 1.04 | S. cerevisiae deletion strains, locus YLR058C, strain SHM2, stronger effect = lower value 0.999 | S. cerevisiae deletion strains, locus YLR102C, strain apc9, stronger effect = lower value 1.04 | S. cerevisiae deletion strains, locus YLR113W, strain HOG1, stronger effect = lower value 0.978 | S. cerevisiae deletion strains, locus YLR221C, strain rsa3, stronger effect = lower value 0.96 | S. cerevisiae deletion strains, locus YLR258W, strain gsy2, stronger effect = lower value 0.99 | S. cerevisiae deletion strains, locus YLR262C, strain YPT6 (second series), stronger effect = lower value 1.02 | S. cerevisiae deletion strains, locus YLR262C, strain YPT6, stronger effect = lower value 1.05 | S. cerevisiae deletion strains, locus YLR268W, strain sec22, stronger effect = lower value 1.05 | S. cerevisiae deletion strains, locus YLR320W, strain mms22, stronger effect = lower value 0.959 | S. cerevisiae deletion strains, locus YLR330W, strain CHS5, stronger effect = lower value 1.01 | S. cerevisiae deletion strains, locus YLR342W, strain FKS1 (second series), stronger effect = lower value 0.996 | S. cerevisiae deletion strains, locus YLR342W, strain FKS1, stronger effect = lower value 0.989 | S. cerevisiae deletion strains, locus YLR357W, strain rsc2, stronger effect = lower value 0.971 | S. cerevisiae deletion strains, locus YLR370C, strain arc18, stronger effect = lower value 0.991 | S. cerevisiae deletion strains, locus YLR371W, strain rom2, stronger effect = lower value 1.01 | S. cerevisiae deletion strains, locus YLR384C, strain iki3, stronger effect = lower value 0.969 | S. cerevisiae deletion strains, locus YLR418C, strain cdc73, stronger effect = lower value 1.01 | S. cerevisiae deletion strains, locus YML016C, strain PPZ1, stronger effect = lower value 1 | S. cerevisiae deletion strains, locus YML032C, strain rad52, stronger effect = lower value 1.01 | S. cerevisiae deletion strains, locus YML120C, strain ndi1, stronger effect = lower value 1.01 | S. cerevisiae deletion strains, locus YML124C, strain tub3, stronger effect = lower value 1.02 | S. cerevisiae deletion strains, locus YMR058W, strain fet3, stronger effect = lower value 0.992 | S. cerevisiae deletion strains, locus YMR078C, strain ctf18, stronger effect = lower value 1.06 | S. cerevisiae deletion strains, locus YMR125W, strain sto1, stronger effect = lower value 1.01 | S. cerevisiae deletion strains, locus YMR129W, stronger effect = lower value 0.997 | S. cerevisiae deletion strains, locus YMR205C, strain PFK2, stronger effect = lower value 0.984 | S. cerevisiae deletion strains, locus YMR223W, strain ubp8, stronger effect = lower value 1.01 | S. cerevisiae deletion strains, locus YMR231W, strain pep5, stronger effect = lower value 0.977 | S. cerevisiae deletion strains, locus YMR263W, strain SAP30, stronger effect = lower value 1 | S. cerevisiae deletion strains, locus YMR307W, strain GAS1, stronger effect = lower value 1.01 | S. cerevisiae deletion strains, locus YNL067W, strain RPL9B, stronger effect = lower value 1.01 | S. cerevisiae deletion strains, locus YNL071W, strain lat1, stronger effect = lower value 1 | S. cerevisiae deletion strains, locus YNL153C, strain GIM3, stronger effect = lower value 0.99 | S. cerevisiae deletion strains, locus YNL183C, strain NPR1, stronger effect = lower value 0.908 | S. cerevisiae deletion strains, locus YNL209W, strain ssb2, stronger effect = lower value 0.995 | S. cerevisiae deletion strains, locus YNL233W, strain BNI4, stronger effect = lower value 1.02 | S. cerevisiae deletion strains, locus YNL248C, strain rpa49, stronger effect = lower value 0.902 | S. cerevisiae deletion strains, locus YNL250W, strain rad50, stronger effect = lower value 1.03 | S. cerevisiae deletion strains, locus YNL271C, strain bni1, stronger effect = lower value 1.04 | S. cerevisiae deletion strains, locus YNL298W, strain CLA4, stronger effect = lower value 1.03 | S. cerevisiae deletion strains, locus YNL307C, strain MCK1, stronger effect = lower value 1.05 | S. cerevisiae deletion strains, locus YNL322C, strain KRE1 (second series), stronger effect = lower value 0.985 | S. cerevisiae deletion strains, locus YNR049C, strain mso1, stronger effect = lower value 0.978 | S. cerevisiae deletion strains, locus YNR052C, strain pop2, stronger effect = lower value 1.02 | S. cerevisiae deletion strains, locus YOL012C, strain htz1 1.16 | S. cerevisiae deletion strains, locus YOL147C, strain pex11, stronger effect = lower value 1.04 | S. cerevisiae deletion strains, locus YOR001W, strain rrp6, stronger effect = lower value 0.994 | S. cerevisiae deletion strains, locus YOR061W, strain CKA2, stronger effect = lower value 1.01 | S. cerevisiae deletion strains, locus YOR069W, strain VPS5, stronger effect = lower value 1 | S. cerevisiae deletion strains, locus YOR070C, strain gyp1, stronger effect = lower value 0.991 | S. cerevisiae deletion strains, locus YOR080W, strain dia2, stronger effect = lower value 0.99 | S. cerevisiae deletion strains, locus YOR083W, strain WHI5, stronger effect = lower value 0.998 | S. cerevisiae deletion strains, locus YOR106W, strain vam3, stronger effect = lower value 1.01 | S. cerevisiae deletion strains, locus YOR136W, strain idh2, stronger effect = lower value 1.02 | S. cerevisiae deletion strains, locus YOR144C, strain elg1, stronger effect = lower value 1.03 | S. cerevisiae deletion strains, locus YOR184W, strain ser1, stronger effect = lower value 1.05 | S. cerevisiae deletion strains, locus YOR231W, strain MKK1, stronger effect = lower value 0.982 | S. cerevisiae deletion strains, locus YOR265W, strain rbl2, stronger effect = lower value 0.984 | S. cerevisiae deletion strains, locus YOR270C, strain vph1, stronger effect = lower value 0.987 | S. cerevisiae deletion strains, locus YOR290C, strain snf2, stronger effect = lower value 1 | S. cerevisiae deletion strains, locus YOR316C, strain cot1, stronger effect = lower value 1.04 | S. cerevisiae deletion strains, locus YPL051W, strain arl3, stronger effect = lower value 0.977 | S. cerevisiae deletion strains, locus YPL055C, strain LGE1, stronger effect = lower value 1.03 | S. cerevisiae deletion strains, locus YPL078C, strain atp4, stronger effect = lower value 1 | S. cerevisiae deletion strains, locus YPL106C, strain sse1, stronger effect = lower value 1.02 | S. cerevisiae deletion strains, locus YPL240C, strain hsp82, stronger effect = lower value 0.984 | S. cerevisiae deletion strains, locus YPL241C, strain CIN2, stronger effect = lower value 1 | S. cerevisiae deletion strains, locus YPL256C, strain CLN2, stronger effect = lower value 0.965 | S. cerevisiae deletion strains, locus YPR119W, strain clb2, stronger effect = lower value 1.06 | S. cerevisiae deletion strains, locus YPR141C, strain kar3, stronger effect = lower value 1.03 | S. cerevisiae deletion strains, locus YPR163C, strain tif3, stronger effect = lower value 1.02 | S. cerevisiae deletion strains, locus YPR167C, strain met16, stronger effect = lower value 1.02 | S. cerevisiae deletion strains, strain wtn01, stronger effect = lower value 1.04 | S. cerevisiae strains, strain wild type, stronger effect = lower value 1.01
